AmpC no deterg: AmpC beta-lactamase inhibition without detergent | P00811 | AmpC nitrocefin hydrolysis, absorbance 480 nm, 0.0001% Triton | Potency, µM (highest dose often 57.1 µM), for inactives: top-dose activity change, negative = inhibition, most hits filed as inhibitors | actives 0.52% (n = 330,000) | AID 485341;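 further: plate controls were no compound for no effect and no enzyme for full effect; nearly all actives have a fitted effect of over 20% in size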
Target sequence (P00811 whole entry, looked up): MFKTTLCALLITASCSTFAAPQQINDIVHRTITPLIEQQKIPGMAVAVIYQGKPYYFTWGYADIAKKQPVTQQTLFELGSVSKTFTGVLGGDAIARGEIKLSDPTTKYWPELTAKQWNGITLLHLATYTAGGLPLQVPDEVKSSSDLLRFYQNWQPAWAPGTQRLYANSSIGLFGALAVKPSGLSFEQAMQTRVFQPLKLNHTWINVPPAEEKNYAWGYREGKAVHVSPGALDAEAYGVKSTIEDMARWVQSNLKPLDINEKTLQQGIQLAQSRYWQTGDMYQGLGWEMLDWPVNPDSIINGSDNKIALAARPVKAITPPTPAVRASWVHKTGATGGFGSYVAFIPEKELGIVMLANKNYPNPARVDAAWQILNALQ
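20 mM phosphate pH 7.0 + 0.01% (detergent screen) or 0.0001% Triton X-100; 5.3 nM AmpC reagent; cpd preinc 15 min RT; nitrocefin (800 uM stock) to start; A480 q20 s × 4 min; Activity was normalised to no-enzyme and no-compound control wells.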
Sm TGR block: S. mansoni TGR enzyme inhibition. Q962Y6. purified TGR, DTNB reduction, TNB absorbance 405 nm. Potency, µM (top dose mostly 114 µM), inactives show top-dose activity change, negative = inhibition, usual class: inhibitors. actives 3% (n = 360,000); further: on the % scale 0 is the no-effect control and ±100 the full control effect; nearly all actives have a fitted effect of over 60% in size
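Kinetic colorimetric format: TGR-catalysed, NADPH-driven DTNB reduction monitored via TNB absorbance. Enzyme dispensed at 20 nM; compound exposure 15 min at room temperature before reaction start.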
AmpC inh detg: inhibitors of E. coli AmpC beta-lactamase with detergent. AmpC hydrolysis of nitrocefin, absorbance 480 nm, 0.01% Triton. P00811. AID 485294. actives 0.041% (n = 370,000). Potency, µM (titrated, usually from 114 µM), inactives show at the top dose activity change, negative = inhibition, most hits filed as inhibitors;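 further: 0% = no-compound wells and -100% = no-enzyme wells; nearly all actives have a fitted effect of over 25% in size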
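AmpC (5.3 nM in the dispensed reagent) in 20 mM phosphate pH 7.0 with 0.01% (detergent screen) or 0.0001% Triton X-100 was preincubated with compounds for 15 min at room temperature. Nitrocefin was then added from an 800 uM solution, and hydrolysis was followed at 480 nm.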
TbPYK inhibitor: blocks Trypanosoma brucei pyruvate kinase. TbPYK enzyme, Kinase-Glo Plus ATP luminescence, 45 min. Potency, µM (titrated, usually from 76.8 µM), for inactives: at the top dose activity, negative = inhibition, most hits filed as inhibitors. Q57TT1. actives 0.12% (n = 410,000); further: on the % scale 0 is the no-effect control and ±100 the full control effect; nearly all actives have a fitted effect of over 50% in size
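TbPYK + substrate in 50 mM TEA pH 7.2, 100 mM KCl, 10 mM MgCl2, 0.05% BSA, 0.01% Tween-20; cpd pinned; ADP 130 uM final; 45 min RT; Kinase-Glo Plus 10 min; luminescence endpoint.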
SARS PLpro yeast: blocks SARS-CoV papain-like protease in a yeast assay | S. cerevisiae expressing SARS-CoV PLpro, growth rescue | Potency, µM (highest dose often 32.9 µM), inactives show at the highest dose activity, positive = growth rescue, actives largely listed as activators | actives 0.19% (n = 330,000); calls by dose curve; further: 0% is about no effect; nearly all actives have a fitted effect of over 55% in size
RE007 growth inh: less growth of the S. pombe RE007 Vpr strain; S. pombe RE007 Vpr strain, BacTiter-Glo ATP luminescence, 24 h; Potency, µM (doses to about 92.2 µM), inactives show at the top dose activity change, negative = less growth, most hits filed as inhibitors; actives 0.21% (n = 360,000); active means well fitted falling curve with a large enough effect; inconclusive means small, poorly fitted or top-dose-only effect; inactive means no such curve, though single readings can be large or run the other way; further: on the % scale 0 is the no-effect control and ±100 the full control effect; nearly all actives have a fitted effect of over 50% in size
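Fission yeast strain RE007, carrying one chromosomally integrated HIV-1 vpr copy, was seeded at OD 0.01 in PMG+AL medium with 23 nL pinned compound. After 24 h at 30 °C and 99% humidity, viability was read by BacTiter-Glo luminescence.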
The depositor's hits bear a star. Only some compounds are listed: those with a hit (about 3.3% of all), similar ones and a draw of the others. Unless noted, the call rests on the fitted dose curve; in most records, active means well fitted curve in the direction sought with a large enough effect; inconclusive means small, poorly fitted or top-dose-only effect, or another doubt; inactive means no such curve, though single readings can be large; an effect the other way counts as inactive or inconclusive. Potency means the concentration at half of the fitted maximal effect.

`C=CCc1ccc(OCC(O)CN2CCC(Cc3ccccc3)CC2)c(OC)c1` (stereo not given) gave AmpC no deterg 50.6%, Sm TGR block 50.1µM*, AmpC inh detg -8.4%, TbPYK inhibitor -7.3%, SARS PLpro yeast -4.5% and RE007 growth inh 11.1%.
Screening Cc1c(Cl)cccc1NC(=O)NCc1ccccn1 returned AmpC no deterg 1.0%, Sm TGR block 39.8µM*, AmpC inh detg 5.9%, TbPYK inhibitor -4.9%, SARS PLpro yeast -8.2% and RE007 growth inh 10.7%.
`COc1ccc(NC(=O)c2ccc3c(c2)nnn3C2CCCC2)cc1Cl` gave Sm TGR block -9.3%, AmpC inh detg 0.5% and TbPYK inhibitor 3.6%.
For CC(C)C(Cl)=NOC(=O)Nc1ccc(F)cc1 the results were TbPYK inhibitor -9.1% and RE007 growth inh 10µM*.
Screening COC(=O)C(NC(C)=O)(Nc1sc2c(c1C(N)=O)CCCC2)C(F)(F)F (stereo not given) returned AmpC no deterg -15.6%, Sm TGR block inconclusive, AmpC inh detg inconclusive, TbPYK inhibitor 1.8%, SARS PLpro yeast -5.2% and RE007 growth inh 2.6%.
`Cc1cc(O)c(C(c2ccccc2)N2CCN(C)CC2)c(=O)n1Cc1ccco1` (stereo not given) gave Sm TGR block 5.62µM*, AmpC inh detg -0.3% and TbPYK inhibitor 17.0%.
For CC(=O)c1ccc(NC(=S)NCCc2ccc(S(N)(=O)=O)cc2)cc1 the results were AmpC no deterg 124.2%, Sm TGR block 39.8µM*, AmpC inh detg 0.6%, TbPYK inhibitor 4.9%, SARS PLpro yeast 0.7% and RE007 growth inh -9.1%.
`CCn1c(SCC(=O)N/N=C/C=C\c2ccco2)nc2ccccc21` gave AmpC no deterg -30.0%, Sm TGR block 22.4µM*, AmpC inh detg inconclusive, TbPYK inhibitor -13.1%, SARS PLpro yeast 10.5% and RE007 growth inh -5.2%.
Screening CCCC(=O)OCCNc1cc(SCCC(=O)OC)c2nonc2c1[N+](=O)[O-] returned AmpC no deterg 17.5%, Sm TGR block 3.55µM*, AmpC inh detg -1.0%, TbPYK inhibitor 25.6%, SARS PLpro yeast -37.3% and RE007 growth inh 2.8%.
For Cc1ccccc1C(=O)Nc1nc2c(s1)CC(C(C)(C)C)CC2 (stereo not given) the results were Sm TGR block 1.9%, AmpC inh detg 16.7% and TbPYK inhibitor 1.0%.
Screening CCS(=O)(=O)c1ncc(Cl)c(C(=O)Nc2ccc(S(=O)(=O)N3CCC(C)CC3)cc2)n1 returned AmpC no deterg 0.2%, Sm TGR block 0.447µM*, AmpC inh detg inconclusive, TbPYK inhibitor -8.7%, SARS PLpro yeast -26.1% and RE007 growth inh 1.8%.
For COc1ccc(S(=O)(=O)N2CCC(c3nnnn3-c3ccccc3)CC2)cc1OC the results were Sm TGR block 6.1%, AmpC inh detg 4.5% and TbPYK inhibitor -2.0%.
Screening O=[N+]([O-])c1ccccc1-c1ccc(/C=N/n2cnnc2)o1 returned AmpC no deterg 72.1%, Sm TGR block -7.2%, AmpC inh detg -9.5%, TbPYK inhibitor -0.1%, SARS PLpro yeast 2.9% and RE007 growth inh 16.0%.
Screening COc1cccc(NC(=O)CN(C)CC(=O)c2c(C)[nH]c3ccccc23)c1 returned AmpC no deterg -4.1%, Sm TGR block 17.8µM*, AmpC inh detg 0.5%, TbPYK inhibitor -6.9%, SARS PLpro yeast 3.0% and RE007 growth inh 7.5%.
Screening CC1=C(C(=O)OC2CCCCCC2)C(c2cccc(Cl)c2)CC(=O)N1 (stereo not given) returned Sm TGR block 6.5%, AmpC inh detg -2.3% and TbPYK inhibitor 0.9%.
Screening COc1ccccc1CNc1ncnc2c1cnn2-c1ccc(C)cc1 returned Sm TGR block 7.2%, AmpC inh detg -3.1% and TbPYK inhibitor -1.2%.
Screening CCN(CC)CCn1c2ccccc2c2nc3ccccc3nc21 returned AmpC no deterg -15.2%, Sm TGR block 50.1µM*, AmpC inh detg -11.9%, TbPYK inhibitor 6.3% and RE007 growth inh 0.2%.
COc1ccc(-c2c(C#Cc3ccsc3)c3cc(-c4ccc5cc[nH]c5c4)ccc3n2C)cc1 was read as AmpC no deterg -23.6%, TbPYK inhibitor -5.5%, SARS PLpro yeast 3.8% and RE007 growth inh 2.5%.
`O=C(/C=C/c1ccc(-c2ccccc2[N+](=O)[O-])o1)c1ccco1` gave AmpC no deterg -45.8%, Sm TGR block 35.5µM*, AmpC inh detg 1.4%, TbPYK inhibitor 2.2%, SARS PLpro yeast -25.7% and RE007 growth inh -16.3%.
Fc1ccc2c(c1)[C@H]1OCC[C@H]1[C@@H](c1ccco1)N2 was read as AmpC no deterg -7.0%, Sm TGR block -25.2%, AmpC inh detg 4.4%, TbPYK inhibitor 3.4%, SARS PLpro yeast -7.2% and RE007 growth inh -4.9%.
For CCOC(=O)c1c(C)[nH]c(CCC(=O)Nc2cc(Cl)ccc2OC)c1C the results were Sm TGR block -15.5%, AmpC inh detg 0.0% and TbPYK inhibitor -1.8%.
Screening Cc1sc2ccc3sccc3c2[n+]1C returned AmpC no deterg 82.3%, Sm TGR block -1.6%, AmpC inh detg -9.5%, TbPYK inhibitor 8.91µM*, SARS PLpro yeast -1.2% and RE007 growth inh 1.6%.
`O=C(COC(=O)c1nc(Cl)ccc1Cl)Nc1ccc(Cl)cn1` gave AmpC no deterg -31.0%, Sm TGR block -16.9%, AmpC inh detg inconclusive, TbPYK inhibitor -8.7%, SARS PLpro yeast -6.6% and RE007 growth inh -9.9%.
`CCc1ccc(-c2nc(CS(=O)CC(=O)NCCc3ccc(Cl)cc3)c(C)o2)cc1` (stereo not given) gave Sm TGR block 31.6µM*, AmpC inh detg 4.9% and TbPYK inhibitor -3.4%.
Screening Cc1ccc(/C=C2\C(=O)NC(=S)N(c3ccc(F)cc3)C2=O)s1 returned AmpC no deterg inconclusive, Sm TGR block inconclusive, AmpC inh detg inconclusive, TbPYK inhibitor inconclusive, SARS PLpro yeast 2.2% and RE007 growth inh 1.8%.
`O=C(Nc1cccc(C(F)(F)F)c1)c1ccc(Cn2cc(Br)cn2)o1` gave AmpC no deterg -20.9%, Sm TGR block -23.5%, AmpC inh detg inconclusive, TbPYK inhibitor 3.1%, SARS PLpro yeast -10.6% and RE007 growth inh -15.4%.
CC1(C)O[C@@H]2[C@H](O1)[C@@H](COS(=O)(=O)O)O[C@H]2n1cnc2c(N)ncnc21 was read as AmpC no deterg -5.7%, Sm TGR block inconclusive, AmpC inh detg 3.0% and SARS PLpro yeast -11.1%.
